# Laboratory results as given in the supplement of paper PMC10849652.
# About 7,900 targets were measured; listed, in parts, are those with a hit and a random draw of the rest. About 0.6% of all pairs of compound and target were hits. Values without a mark were called inactive.
# Key:
# Test in all cases: log2 fold change, soluble protein after heating vs DMSO (PISA); higher = thermal stabilisation; K562 cells, 10 uM, 30 min; active = over 0.2 and 3.5 SD of the protein, either way, in both replicates (recomputed)
# alvocidib = compound: CN1CC[C@H](c2c(O)cc(O)c3c(=O)cc(-c4ccccc4Cl)oc23)[C@H](O)C1 [alvocidib]
# Summary of the method: (§1)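 K562 cells at 2×10^6 cells/mL were exposed to 10 μM compound for 30 min, then aliquots were heated for 3 min across 48°C-58°C, pooled, and extracted in PBS containing 0.5% NP-40 at 4°C. The supernatant after 21,000xg for 90 min was taken as soluble protein and measured by TMTpro 16plex LC-MS/MS with channel sums equalised. Thermal stability is reported relative to control samples, with values from duplicates. Fold changes are given on a log2 scale.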
# [1] = compound: CNC(=O)C1=CC=CC=C1NC2=NC(=NC=C2Cl)NC3=C(C=C(C=C3)N4CCOCC4)OC
# Summary of the method: as §1
# rucaparib = compound: CNCc1ccc(-c2[nH]c3cc(F)cc4c3c2CCNC4=O)cc1 [rucaparib]
# Summary of the method: as §1
# encorafenib = compound: COC(=O)N[C@@H](C)CNc1nccc(-c2cn(C(C)C)nc2-c2cc(Cl)cc(NS(C)(=O)=O)c2F)n1 [encorafenib]
# Summary of the method: as §1
# [2] = compound: COC1=CC=C(C=C1)CN2C=CC3=C2C=C(C=C3)C(=O)NO
# Summary of the method: as §1
# zotarolimus = compound: CO[C@H]1C[C@@H]2CC[C@@H](C)[C@@](O)(O2)C(=O)C(=O)N2CCCC[C@H]2C(=O)O[C@H]([C@H](C)C[C@@H]2CC[C@H](n3cnnn3)[C@H](OC)C2)CC(=O)[C@H](C)/C=C(\C)[C@@H](O)[C@@H](OC)C(=O)[C@H](C)C[C@H](C)/C=C/C=C/C=C/1C [zotarolimus]
# Summary of the method: as §1
# idasanutlin = compound: COc1cc(C(=O)O)ccc1NC(=O)[C@@H]1N[C@@H](CC(C)(C)C)[C@](C#N)(c2ccc(Cl)cc2F)[C@H]1c1cccc(Cl)c1F [idasanutlin]
# Summary of the method: as §1
# alisertib = compound: COc1cc(Nc2ncc3c(n2)-c2ccc(Cl)cc2C(c2c(F)cccc2OC)=NC3)ccc1C(=O)O [alisertib]
# Summary of the method: as §1
# [3] = compound: COc1cc2nc(-c3cc(F)ccc3O)nc(N[C@@H]3CNC[C@H]3C(C)(C)O)c2cc1OC
# Summary of the method: as §1
# gefitinib = compound: COc1cc2ncnc(Nc3ccc(F)c(Cl)c3)c2cc1OCCCN1CCOCC1 [gefitinib]
# Summary of the method: as §1
# [4] = compound: COc1cccc2cc(-c3nc([C@H]4CC[C@H](C(=O)O)CC4)n4ncnc(N)c34)[nH]c12
# Summary of the method: as §1
# lapatinib = compound: CS(=O)(=O)CCNCc1ccc(-c2ccc3ncnc(Nc4ccc(OCc5cccc(F)c5)c(Cl)c4)c3c2)o1 [lapatinib]
# Summary of the method: as §1
# saracatinib = compound: CN1CCN(CCOc2cc(OC3CCOCC3)c3c(Nc4c(Cl)ccc5c4OCO5)ncnc3c2)CC1 [saracatinib]
# Summary of the method: as §1
# Tubastatin A = compound: CN1CCc2c(c3ccccc3n2Cc2ccc(C(=O)NO)cc2)C1 [Tubastatin A]
# Summary of the method: as §1
# defactinib = compound: CNC(=O)c1ccc(Nc2ncc(C(F)(F)F)c(NCc3nccnc3N(C)S(C)(=O)=O)n2)cc1 [defactinib]
# Summary of the method: as §1
# [5] = compound: CNc1nc(-c2ccc3c(N)n[nH]c3c2)cc(N2C[C@@H](C(=O)NC3CCCCC3)CC[C@H]2C)n1
# Summary of the method: as §1
# [6] = compound: COC(=O)[C@H](CCSC)NC(=O)C1=C(C=C(C=C1)NC[C@H](CS)N)C2=CC=CC=C2
# Summary of the method: as §1
# sotrastaurin = compound: CN1CCN(c2nc(C3=C(c4c[nH]c5ccccc45)C(=O)NC3=O)c3ccccc3n2)CC1 [sotrastaurin]
# Summary of the method: as §1
# filanesib = compound: CON(C)C(=O)N1N=C(c2cc(F)ccc2F)S[C@@]1(CCCN)c1ccccc1 [filanesib]
# Summary of the method: as §1
# pictilisib = compound: CS(=O)(=O)N1CCN(Cc2cc3nc(-c4cccc5[nH]ncc45)nc(N4CCOCC4)c3s2)CC1 [pictilisib]
# Summary of the method: as §1
# Chain of UniProt P30305 (P30305 whole entry, looked up): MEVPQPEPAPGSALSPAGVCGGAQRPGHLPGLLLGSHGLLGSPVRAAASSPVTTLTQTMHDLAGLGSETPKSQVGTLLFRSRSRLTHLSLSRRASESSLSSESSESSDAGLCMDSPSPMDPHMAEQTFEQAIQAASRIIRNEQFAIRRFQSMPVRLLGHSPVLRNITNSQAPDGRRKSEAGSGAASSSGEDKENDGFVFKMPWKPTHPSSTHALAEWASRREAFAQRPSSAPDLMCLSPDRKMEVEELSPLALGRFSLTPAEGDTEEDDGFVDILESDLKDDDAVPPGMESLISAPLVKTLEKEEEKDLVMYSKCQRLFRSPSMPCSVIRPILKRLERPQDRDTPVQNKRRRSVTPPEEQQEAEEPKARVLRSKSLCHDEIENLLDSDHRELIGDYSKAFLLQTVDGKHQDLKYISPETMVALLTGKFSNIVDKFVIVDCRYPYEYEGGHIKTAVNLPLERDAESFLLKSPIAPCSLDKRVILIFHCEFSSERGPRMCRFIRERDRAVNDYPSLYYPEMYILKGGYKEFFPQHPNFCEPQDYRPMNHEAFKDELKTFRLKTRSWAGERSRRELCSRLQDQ
# Chain of UniProt P30281 (P30281 whole entry, looked up): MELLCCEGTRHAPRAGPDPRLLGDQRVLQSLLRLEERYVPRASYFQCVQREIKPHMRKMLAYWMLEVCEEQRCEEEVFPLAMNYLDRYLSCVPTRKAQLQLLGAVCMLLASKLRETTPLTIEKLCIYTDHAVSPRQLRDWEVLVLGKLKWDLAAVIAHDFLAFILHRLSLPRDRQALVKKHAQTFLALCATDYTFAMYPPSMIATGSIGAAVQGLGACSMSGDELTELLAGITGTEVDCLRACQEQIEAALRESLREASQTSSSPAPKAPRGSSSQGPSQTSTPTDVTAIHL
# Chain of UniProt Q9H257 (Q9H257 whole entry, looked up): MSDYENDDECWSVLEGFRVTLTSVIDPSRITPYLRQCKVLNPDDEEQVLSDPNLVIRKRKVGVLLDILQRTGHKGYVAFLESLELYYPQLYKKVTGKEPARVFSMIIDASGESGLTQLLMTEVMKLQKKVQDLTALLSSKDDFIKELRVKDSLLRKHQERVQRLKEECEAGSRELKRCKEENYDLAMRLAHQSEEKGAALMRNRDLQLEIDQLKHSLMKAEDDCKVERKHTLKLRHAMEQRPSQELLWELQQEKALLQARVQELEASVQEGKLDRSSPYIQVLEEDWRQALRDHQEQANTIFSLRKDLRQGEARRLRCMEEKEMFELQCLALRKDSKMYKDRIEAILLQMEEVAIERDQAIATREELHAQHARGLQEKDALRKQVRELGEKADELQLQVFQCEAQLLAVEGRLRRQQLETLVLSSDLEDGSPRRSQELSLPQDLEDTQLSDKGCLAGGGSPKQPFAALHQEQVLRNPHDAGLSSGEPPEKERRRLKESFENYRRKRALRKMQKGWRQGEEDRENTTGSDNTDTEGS
# Chain of UniProt P55210 (P55210 whole entry, looked up): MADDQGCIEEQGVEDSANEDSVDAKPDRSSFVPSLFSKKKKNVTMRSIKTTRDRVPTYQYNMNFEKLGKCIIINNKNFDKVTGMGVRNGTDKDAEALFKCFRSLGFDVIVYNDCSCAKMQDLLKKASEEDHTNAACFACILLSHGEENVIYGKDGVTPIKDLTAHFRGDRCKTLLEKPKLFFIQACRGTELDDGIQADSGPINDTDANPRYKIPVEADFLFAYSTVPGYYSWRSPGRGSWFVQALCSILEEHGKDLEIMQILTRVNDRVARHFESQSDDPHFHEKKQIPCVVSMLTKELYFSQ
# Chain of UniProt P34810 (P34810 whole entry, looked up): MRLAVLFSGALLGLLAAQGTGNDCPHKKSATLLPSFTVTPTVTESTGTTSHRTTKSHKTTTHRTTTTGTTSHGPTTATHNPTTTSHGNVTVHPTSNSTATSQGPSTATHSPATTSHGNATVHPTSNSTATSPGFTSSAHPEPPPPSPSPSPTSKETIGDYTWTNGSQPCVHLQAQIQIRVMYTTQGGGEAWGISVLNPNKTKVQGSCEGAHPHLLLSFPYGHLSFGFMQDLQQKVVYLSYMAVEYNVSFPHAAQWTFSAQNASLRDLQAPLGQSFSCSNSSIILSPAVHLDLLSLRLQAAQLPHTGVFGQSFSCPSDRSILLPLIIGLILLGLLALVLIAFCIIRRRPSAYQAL
# Chain of UniProt O75122 (O75122 whole entry, looked up): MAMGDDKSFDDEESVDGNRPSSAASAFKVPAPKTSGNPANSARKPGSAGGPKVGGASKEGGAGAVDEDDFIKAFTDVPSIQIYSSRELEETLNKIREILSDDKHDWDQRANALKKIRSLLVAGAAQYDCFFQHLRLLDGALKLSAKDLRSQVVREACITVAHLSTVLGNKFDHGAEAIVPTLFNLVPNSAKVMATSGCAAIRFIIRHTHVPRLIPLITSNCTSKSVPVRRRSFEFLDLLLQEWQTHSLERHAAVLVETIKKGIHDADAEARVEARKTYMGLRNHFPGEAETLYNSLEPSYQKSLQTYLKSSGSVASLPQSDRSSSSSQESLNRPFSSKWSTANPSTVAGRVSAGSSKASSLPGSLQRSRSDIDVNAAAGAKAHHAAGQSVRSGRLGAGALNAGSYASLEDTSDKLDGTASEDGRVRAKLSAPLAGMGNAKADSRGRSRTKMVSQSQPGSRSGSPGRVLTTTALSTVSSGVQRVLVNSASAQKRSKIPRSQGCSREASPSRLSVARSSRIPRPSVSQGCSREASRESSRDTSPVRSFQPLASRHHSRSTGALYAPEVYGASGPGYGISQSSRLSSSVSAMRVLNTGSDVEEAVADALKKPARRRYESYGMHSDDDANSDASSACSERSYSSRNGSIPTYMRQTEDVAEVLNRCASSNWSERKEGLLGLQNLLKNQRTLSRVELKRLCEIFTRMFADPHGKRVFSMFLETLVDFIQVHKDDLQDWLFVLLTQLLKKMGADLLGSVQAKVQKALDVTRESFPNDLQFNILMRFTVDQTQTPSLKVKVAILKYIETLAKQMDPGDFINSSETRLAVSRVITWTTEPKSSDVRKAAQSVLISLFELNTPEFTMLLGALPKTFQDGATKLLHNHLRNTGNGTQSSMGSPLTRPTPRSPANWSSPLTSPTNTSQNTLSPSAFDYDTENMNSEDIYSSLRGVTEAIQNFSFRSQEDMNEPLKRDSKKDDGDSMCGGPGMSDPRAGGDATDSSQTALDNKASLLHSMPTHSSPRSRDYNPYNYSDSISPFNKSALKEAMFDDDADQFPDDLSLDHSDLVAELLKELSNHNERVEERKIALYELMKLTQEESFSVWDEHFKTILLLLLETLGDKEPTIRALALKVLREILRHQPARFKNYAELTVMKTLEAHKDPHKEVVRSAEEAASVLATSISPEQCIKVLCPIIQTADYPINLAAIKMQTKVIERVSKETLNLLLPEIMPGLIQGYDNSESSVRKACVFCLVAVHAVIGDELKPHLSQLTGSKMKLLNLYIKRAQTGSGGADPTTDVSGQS
# Chain of UniProt O14936 (O14936 whole entry, looked up): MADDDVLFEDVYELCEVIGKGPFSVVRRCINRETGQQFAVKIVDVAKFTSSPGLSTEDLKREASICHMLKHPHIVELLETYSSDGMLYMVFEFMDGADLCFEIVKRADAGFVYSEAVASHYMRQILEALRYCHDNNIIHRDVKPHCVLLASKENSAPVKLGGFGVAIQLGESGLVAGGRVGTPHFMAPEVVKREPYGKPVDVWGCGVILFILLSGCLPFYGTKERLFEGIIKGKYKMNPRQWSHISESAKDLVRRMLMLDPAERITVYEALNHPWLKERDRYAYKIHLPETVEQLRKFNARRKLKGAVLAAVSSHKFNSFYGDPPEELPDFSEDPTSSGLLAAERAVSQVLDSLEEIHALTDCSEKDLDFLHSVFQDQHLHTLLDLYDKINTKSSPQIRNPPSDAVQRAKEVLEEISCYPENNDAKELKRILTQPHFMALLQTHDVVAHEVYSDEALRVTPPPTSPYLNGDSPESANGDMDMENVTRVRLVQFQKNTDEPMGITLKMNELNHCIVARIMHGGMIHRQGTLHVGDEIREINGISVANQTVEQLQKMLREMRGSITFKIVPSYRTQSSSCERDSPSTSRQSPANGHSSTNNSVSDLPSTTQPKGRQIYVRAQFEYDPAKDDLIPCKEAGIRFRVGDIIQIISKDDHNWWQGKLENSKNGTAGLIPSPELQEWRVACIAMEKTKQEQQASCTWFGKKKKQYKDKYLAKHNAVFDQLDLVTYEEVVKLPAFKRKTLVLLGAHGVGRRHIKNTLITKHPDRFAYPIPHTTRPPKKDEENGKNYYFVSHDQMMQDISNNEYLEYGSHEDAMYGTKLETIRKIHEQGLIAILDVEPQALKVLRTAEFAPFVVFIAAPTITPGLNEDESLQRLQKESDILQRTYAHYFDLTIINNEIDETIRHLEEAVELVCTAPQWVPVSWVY
# Chain of UniProt Q96F85 (Q96F85 whole entry, looked up): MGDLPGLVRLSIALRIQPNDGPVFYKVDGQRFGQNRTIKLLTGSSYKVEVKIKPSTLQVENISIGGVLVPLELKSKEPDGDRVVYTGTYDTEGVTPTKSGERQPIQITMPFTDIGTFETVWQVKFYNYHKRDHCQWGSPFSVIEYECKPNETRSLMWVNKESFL
# Chain of UniProt Q70SY1 (Q70SY1 whole entry, looked up): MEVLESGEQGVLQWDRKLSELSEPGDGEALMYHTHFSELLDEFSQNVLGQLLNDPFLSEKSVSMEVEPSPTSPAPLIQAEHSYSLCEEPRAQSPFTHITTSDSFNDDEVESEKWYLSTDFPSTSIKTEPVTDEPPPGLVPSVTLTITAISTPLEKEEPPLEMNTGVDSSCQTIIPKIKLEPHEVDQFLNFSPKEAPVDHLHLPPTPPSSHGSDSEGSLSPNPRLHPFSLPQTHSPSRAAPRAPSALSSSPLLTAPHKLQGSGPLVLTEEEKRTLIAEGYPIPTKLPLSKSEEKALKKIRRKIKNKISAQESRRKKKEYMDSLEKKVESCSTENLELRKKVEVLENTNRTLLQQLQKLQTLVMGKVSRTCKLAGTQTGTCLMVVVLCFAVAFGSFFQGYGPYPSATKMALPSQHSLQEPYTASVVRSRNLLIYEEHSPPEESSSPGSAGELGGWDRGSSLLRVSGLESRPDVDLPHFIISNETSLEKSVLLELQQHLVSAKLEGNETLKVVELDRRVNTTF
target,measurement,setting,value
CLASP2 (UniProt O75122),log2 fold change,alvocidib,-0.069
same,log2 fold change,[1],0
same,log2 fold change,rucaparib,0
same,log2 fold change,encorafenib,0.098
same,log2 fold change,[2],0.015
same,log2 fold change,zotarolimus,0.235
same,log2 fold change,idasanutlin,0.101
same,log2 fold change,alisertib,-0.025
same,log2 fold change,[3],0.125
same,log2 fold change,gefitinib,0.071
same,log2 fold change,[4],0.072
same,log2 fold change,lapatinib,0.032
CA1 (UniProt E5RIF9),log2 fold change,saracatinib,0.272
same,log2 fold change,Tubastatin A,-0.178
same,log2 fold change,defactinib,-0.09
same,log2 fold change,[5],0.093
same,log2 fold change,[6],-0.129
CDC25B isoform 4 (UniProt P30305),log2 fold change,sotrastaurin,-0.018
same,log2 fold change,alvocidib,-0.031
same,log2 fold change,[1],-0.019
same,log2 fold change,defactinib,-0.25
same,log2 fold change,rucaparib,0.054
same,log2 fold change,encorafenib,-0.059
same,log2 fold change,[6],0.087
same,log2 fold change,[2],-0.038
same,log2 fold change,filanesib,0.005
same,log2 fold change,zotarolimus,-0.056
same,log2 fold change,idasanutlin,0.052
same,log2 fold change,alisertib,-0.018
same,log2 fold change,[3],0.026
same,log2 fold change,gefitinib,-0.013
same,log2 fold change,[4],0.068
same,log2 fold change,lapatinib,-0.012
same,log2 fold change,pictilisib,0.03
CNRIP1 (UniProt Q96F85),log2 fold change,[1],0.053
same,log2 fold change,alisertib,0.075
same,log2 fold change,[3],0.282
same,log2 fold change,gefitinib,0.002
same,log2 fold change,[4],-0.223
same,log2 fold change,lapatinib,0.054
CNN1 (UniProt P51911),log2 fold change,sotrastaurin,0.15
same,log2 fold change,alvocidib,-0.115
same,log2 fold change,Tubastatin A,0.126
same,log2 fold change,defactinib,-0.028
same,log2 fold change,rucaparib,0.102
same,log2 fold change,encorafenib,-0.046
same,log2 fold change,[6],0.043
same,log2 fold change,filanesib,-0.051
same,log2 fold change,zotarolimus,0.047
same,log2 fold change,idasanutlin,-0.048
same,log2 fold change,alisertib,-0.055
same,log2 fold change,[3],0.182
same,log2 fold change,gefitinib,-0.14
same,log2 fold change,[4],0.059
same,log2 fold change,lapatinib,-0.068
same,log2 fold change,pictilisib,0.172
CARD9 (UniProt Q9H257),log2 fold change,[1],0.388
same,log2 fold change,[2],-0.062
same,log2 fold change,idasanutlin,0.169
CASP7 isoform 3 (UniProt P55210),log2 fold change,saracatinib,0.185
same,log2 fold change,[1],0.151
same,log2 fold change,rucaparib,-0.013
same,log2 fold change,[5],0.254
same,log2 fold change,encorafenib,0.014
same,log2 fold change,gefitinib,0.282
same,log2 fold change,pictilisib,0.234
CS (UniProt F8VU34),log2 fold change,rucaparib,0.268
same,log2 fold change,encorafenib,0.158
C5orf30 (UniProt Q96GV9),log2 fold change,Tubastatin A,0.502
same,log2 fold change,idasanutlin,0.022
same,log2 fold change,[3],-0.094
same,log2 fold change,lapatinib,-0.21
"CCDC187, A0A1W2PQX5",log2 fold change,idasanutlin,-0.051
same,log2 fold change,gefitinib,-0.312
same,log2 fold change,pictilisib,0.191
CCDC57 (UniProt Q2TAC2),log2 fold change,sotrastaurin,0.059
same,log2 fold change,alvocidib,-0.055
same,log2 fold change,Tubastatin A,0.026
same,log2 fold change,[1],0.04
same,log2 fold change,defactinib,0.02
same,log2 fold change,rucaparib,-0.15
same,log2 fold change,encorafenib,0.041
same,log2 fold change,[6],0.007
same,log2 fold change,[2],0.006
same,log2 fold change,filanesib,0.01
same,log2 fold change,zotarolimus,-0.081
same,log2 fold change,alisertib,0.013
same,log2 fold change,[3],-0.008
same,log2 fold change,gefitinib,0.009
same,log2 fold change,[4],0.063
same,log2 fold change,lapatinib,0.07
CCND3 (UniProt P30281),log2 fold change,saracatinib,0.03
same,log2 fold change,alvocidib,0.008
same,log2 fold change,Tubastatin A,0.242
same,log2 fold change,[1],-0.018
same,log2 fold change,defactinib,-0.037
same,log2 fold change,rucaparib,0.113
same,log2 fold change,[5],-0.067
same,log2 fold change,encorafenib,-0.11
same,log2 fold change,[6],0
same,log2 fold change,zotarolimus,-0.035
same,log2 fold change,idasanutlin,-0.036
same,log2 fold change,alisertib,-0.043
same,log2 fold change,[3],-0.276
same,log2 fold change,[4],0.012
same,log2 fold change,lapatinib,0.083
same,log2 fold change,pictilisib,0.03
COMMD3-BMI1 (UniProt R4GMX3),log2 fold change,sotrastaurin,-0.024
same,log2 fold change,alvocidib,0.05
same,log2 fold change,Tubastatin A,-0.074
same,log2 fold change,filanesib,-0.08
same,log2 fold change,zotarolimus,-0.12
same,log2 fold change,idasanutlin,0.093
same,log2 fold change,[3],0.519 (active)
same,log2 fold change,gefitinib,-0.029
same,log2 fold change,lapatinib,-0.445
same,log2 fold change,pictilisib,0.135
CASK (UniProt O14936),log2 fold change,saracatinib,-0.068
same,log2 fold change,[1],-0.064
same,log2 fold change,[5],-0.009
same,log2 fold change,[2],0.046
same,log2 fold change,idasanutlin,-0.031
CD68 (UniProt P34810),log2 fold change,sotrastaurin,-0.031
same,log2 fold change,[1],0.043
same,log2 fold change,filanesib,0.05
same,log2 fold change,alisertib,-0.126
same,log2 fold change,[4],-0.025
CHST10 (UniProt O43529),log2 fold change,sotrastaurin,-0.01
same,log2 fold change,alvocidib,-0.106
same,log2 fold change,Tubastatin A,-0.037
same,log2 fold change,[1],0.035
same,log2 fold change,[2],-0.11
same,log2 fold change,filanesib,0.021
same,log2 fold change,zotarolimus,0.088
same,log2 fold change,idasanutlin,0.062
same,log2 fold change,alisertib,-0.014
same,log2 fold change,[3],-0.073
same,log2 fold change,gefitinib,-0.071
same,log2 fold change,[4],0.088
same,log2 fold change,lapatinib,0.058
same,log2 fold change,pictilisib,0.027
CREB3L2 (UniProt Q70SY1),log2 fold change,alvocidib,-0.242
same,log2 fold change,Tubastatin A,0.282
same,log2 fold change,[1],-0.19
same,log2 fold change,defactinib,-0.039
same,log2 fold change,[6],-0.172
same,log2 fold change,[2],0.584
same,log2 fold change,zotarolimus,0.042
same,log2 fold change,idasanutlin,0.045
same,log2 fold change,alisertib,-0.022
same,log2 fold change,gefitinib,-0.154
same,log2 fold change,[4],0.176
